In PubChem BioAssay AID1030 (National Center for Advancing Translational Sciences (NCATS), 2008):
Values joined by “and” are separate entries in the source; they are usually repeats but may differ in a detail not shown here. Identical values can stand only once. The campaign covered roughly 220,000 compounds. About 16,000 (7.3%) were called active. About 25% were inconclusive and are not listed. This is one part of a sample in which actives are shown more often than they occur. The call rests on the fitted dose curve; in most records, active means well fitted inhibition curve with a large enough effect (not every such curve was filed as active); inconclusive means small, poorly fitted or top-dose-only effect, or another doubt; inactive means no such curve, though single readings can be large or run the other way.

Target: Aldehyde dehydrogenase 1A1 (Homo sapiens) (UniProt P00352)
Sequence (P00352 whole entry, looked up): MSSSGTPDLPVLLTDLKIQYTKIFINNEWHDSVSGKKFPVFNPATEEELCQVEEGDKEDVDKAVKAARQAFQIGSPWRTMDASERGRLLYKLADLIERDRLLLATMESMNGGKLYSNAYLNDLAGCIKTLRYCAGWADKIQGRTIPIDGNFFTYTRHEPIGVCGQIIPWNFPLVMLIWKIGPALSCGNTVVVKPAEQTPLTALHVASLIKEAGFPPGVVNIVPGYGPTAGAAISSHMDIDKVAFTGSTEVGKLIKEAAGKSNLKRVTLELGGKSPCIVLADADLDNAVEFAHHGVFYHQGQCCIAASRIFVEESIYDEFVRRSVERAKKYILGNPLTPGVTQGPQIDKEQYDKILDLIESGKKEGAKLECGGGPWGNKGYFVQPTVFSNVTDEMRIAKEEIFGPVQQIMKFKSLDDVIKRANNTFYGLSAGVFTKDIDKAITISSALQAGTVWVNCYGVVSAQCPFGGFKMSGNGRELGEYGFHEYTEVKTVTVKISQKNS
Experiment: qHTS Assay for Inhibitors of Aldehyde Dehydrogenase 1 (ALDH1A1);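 on activity, negative = inhibition: plate controls were no enzyme wells and a reference inhibitor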
Settings: Purified ALDH1A1, NADH fluorescence, propionaldehyde substrate; series mostly up to 75.3 µM; activity, negative = inhibition: at the top concentration
Potency means the concentration at half of the fitted maximal effect.

SMILES | activity, negative = inhibition | Potency
CCOC(=O)c1sc(NC(=O)COc2ncnc3ccccc23)c(C(=O)OCC)c1C | -16.3% (inactive) | –
O=C(COC(=O)c1ccc(Cl)nc1)NCc1ccc2c(c1)OCO2 | 0.469% (inactive) | –
O=C(Nc1ccc(Sc2ccc(Br)cc2)cc1)c1ccco1 | 2.02% (inactive) | –
O=C(CCCn1c(=O)c2sccc2n(CC(=O)NCC2CCCO2)c1=O)NCc1ccco1 (centres undefined) | -3.06% (inactive) | –
COc1ccc(NS(=O)(=O)c2ccc(NC(C)=O)cc2)cc1OC | 1.33% (inactive) | –
CC(=O)c1sc(NC(=O)CCCOc2ccccc2C)nc1C | 18.5% (inactive) | –
CN(C)c1nc(N)nc(CSc2ccccn2)n1 | -4.05% (inactive) | –
CC(C)OCCCNC(=O)c1ccc(C2SCC(=O)N2Cc2ccco2)cc1 (centres undefined) | – | 10 µM (active)
CN1CCN(C(=O)C2C3C=CC(C3)C2C(=O)O)CC1 (centres undefined) | 14.6% (inactive) | –
COc1ccc(/C=N/NC(=O)c2cccc(C(F)(F)F)c2)cc1 | 143% (inactive) | –
NNC(=O)c1cnn(-c2ccccc2)c1C(F)(F)F | – | 11.2 µM (active)
O=C(CC(O)(C(F)(F)F)C(F)(F)F)Nc1ccc(Cl)c(Cl)c1 | -4.42% (inactive) | –
CC1=C(C(=O)N(C)C)C(c2ccccc2OC(F)F)NC(=O)N1 (centres undefined) | 0.853% (inactive) | –
Cn1cc(CN2CCC(C(O)CCc3ccccc3)CC2)c(-c2ccccc2F)n1 (centres undefined) | 7.67% (inactive) | –
Cn1cc([N+](=O)[O-])c(C(=O)Nc2cnn(Cc3ccc(F)cc3)c2)n1 | 3.74% (inactive) | –
CCC(C)(C)NC(=O)CN(C(=O)CCC(=O)Nc1cc(C)ccn1)c1ccc2c(c1)OCCO2 | 2.32% (inactive) | –
COCCN(CCOC)S(=O)(=O)c1ccc(/C(O)=C(\C#N)c2nc3ccccc3[nH]2)cc1 | 2.62% (inactive) | –
O=C(c1ccc(C(F)(F)F)cc1)C1CCCN(C(=O)c2csnn2)C1 (centres undefined) | -3.94% (inactive) | –
COc1cc(C(=O)Nc2cc(C(F)(F)F)ccc2-n2cncn2)cc(OC)c1OC | -11.5% (inactive) | –
c1ccc(CN2CCC(N=C3NN=C(c4ccc5c(c4)OCCO5)CS3)CC2)cc1 | -9.87% (inactive) | –
CC(C)C(=O)Nc1oc(-c2ccccc2)cc1C#N | 0.0535% (inactive) | –
CN(C)/C=C(/C(=O)c1ccc(F)cc1)S(=O)(=O)c1ccc(F)cc1 | -0.904% (inactive) | –
C=CC(=O)c1ccc2ccccc2c1 | – | 11.2 nM (active) and 100 nM (active)

SMILES | activity, negative = inhibition | Potency
O=S(=O)(Nc1ncccn1)c1ccc(NS(=O)(=O)c2cccc(Cl)c2Cl)cc1 | -1.37% (inactive) | –
CCN(CC)C(=O)CSc1nc2ccccc2o1 | 0.852% (inactive) | –
C=CCn1c2ccccc2c2nnc(SC(CC)C(=O)Nc3nc(C)c(C(=O)OCC)s3)nc21 (centres undefined) | -8.14% (inactive) | –
COc1ccc(C(=S)Nc2ccccc2)cc1 | -3.12% (inactive) | –
Cc1cccc(N2C(=O)CC(SC(N)=Nc3ccccc3)C2=O)c1 (centres undefined) | 2.23% (inactive) | –
Cc1ccc(-c2csc(-c3cc(C)on3)n2)cc1 | 2.55% (inactive) | –
CCO[C@@H]1OC(C(N)=O)=C[C@H](c2ccc(Br)cc2)[C@H]1CCCO | 6.57% (inactive) | –
COc1ccc(CCNC(=O)C(=O)NCc2ccccc2C)cc1OC | 8.53% (inactive) | –
Cc1ccc2c(c1)N(C(=O)CCC(=O)N1CCc3ccccc3C1)CCO2 | – | 20 µM (active)
Cc1ccc(NC(=O)c2ccccn2)cc1S(=O)(=O)N1CCOCC1 | -1.07% (inactive) | –
Cc1ccc(OCc2n[nH]c(=S)n2-c2ccccc2)cc1 | -17.2% (inactive) | –
Cn1c(=O)c([N+](=O)[O-])c(Oc2ccccc2)c2ccccc21 | – | 17.8 µM (active)
Cn1c(-c2ccc(F)cc2)cnc1SCC(=O)NCc1ccco1 | – | 22.4 µM (active)
O=C(C/C(=N\NC(=O)c1ccccc1Br)C(F)(F)F)c1cccs1 | -12.8% (inactive) | –
CCNC(=O)NNC(=O)C1CC(c2cccs2)=NO1 (centres undefined) | 6.63% (inactive) | –
OCCC1CN(Cc2cnc(-c3ccccc3)s2)CCN1CCc1ccccc1 (centres undefined) | -7.11% (inactive) | –
COc1cc(NC(=O)CSc2nnc3ccc(-c4ccncc4)nn23)cc(OC)c1 | 10.7% (inactive) | –
COC(=O)c1sc(=S)n(-c2ccccc2)c1N | – | 7.08 µM (active)
NNC(=O)C1CCCn2c1nc1sc3c(c1c2=O)CCCC3 (centres undefined) | – | 12.6 µM (active)
O=C1/C(=C\c2cccnc2)CN(Cc2ccccc2)C/C1=C\c1cccnc1 | – | 7.94 µM (active)
CCOc1ccc(CN(Cc2ccco2)C(c2cccs2)c2nnnn2C(C)(C)C)cc1 (centres undefined) | -9.85% (inactive) | –
CC1COc2ccccc2N1C(=O)c1cccnc1Cl (centres undefined) | -3.66% (inactive) | –
COC(=O)C1=C(C)N(c2ccc(Br)cc2)C(=O)/C1=C\c1ccco1 | -6.89% (inactive) | –

SMILES | activity, negative = inhibition | Potency
Cc1ccc(C(=O)Cn2cccn2)cc1 | -4.42% (inactive) | –
CCCCOc1ccc(C(=O)NCc2ccncc2)cc1 | 8.81% (inactive) | –
COc1cccc(Oc2ccc(N)cc2)c1 | -8.54% (inactive) | –
COCCN(C(=O)c1ccccc1F)c1c(N)n(Cc2ccccc2)c(=O)[nH]c1=O | 6.85% (inactive) | –
COc1ccc(CS(=O)/C(Cl)=C(/Cl)C(=O)Nc2ccc(OC)nc2)cc1 (centres undefined) | – | 8.91 µM (active)
CCOC(=O)c1sc(=S)n(-c2cccc(OC)c2)c1N | – | 22.4 µM (active)
Cc1ccc2nc(C)cc(N/N=C/c3ccc(F)cc3)c2c1 | -1.46% (inactive) | –
CCOc1ccc2nc(C(=O)N3CCCC(C)C3)sc2c1 (centres undefined) | – | 14.1 µM (active)
Cc1ccc(NN=Nc2nc3c([nH]2)c(=O)n(C)c(=O)n3C)cc1 | – | 7.94 µM (active)
CC1=C(C/C=C(\C)CCCC(C)CCCC(C)CCCC(C)C)C(=O)c2ccccc2C1=O (centres undefined) | -3.01% (inactive) | –
O=C1CCCC2=C1C(c1cccs1)CC(=O)N2c1ccc(F)cc1 (centres undefined) | 2.98% (inactive) | –
Cc1cc(C)nc(NC(=O)C(C)N2C(=O)c3ccccc3C2=O)n1 (centres undefined) | 1.42% (inactive) | –
CCn1c(-c2cccnc2Cl)nc2cc(C)c(C)cc21 | -3.53% (inactive) | –
CNS(=O)(=O)c1ccc(N2CCCC2=O)c([N+](=O)[O-])c1 | 7.94% (inactive) | –
CCOC(=O)c1ccc(NC(=O)CSc2nnc(COc3ccccc3OC)n2C)cc1 | -5.96% (inactive) | –
CC1(OC(=O)CCc2ccccc2)C(=O)C=C2C=C(c3ccc(C#N)cc3)N(CCc3ccccn3)C=C2C1=O (centres undefined) | 10.1% [at 13.5 µM] (inactive) | –
CC(C)(C)c1nnc(N/N=C/c2ccc(O)cc2)n(N)c1=O | -9.92% (inactive) | –
COc1ccc(/C(N)=N/OC(=O)CCCc2ccccc2)cc1 | 9.4% (inactive) | –
CN(CCc1cnn(C)c1)Cc1cn(C)nc1-c1ccccc1F | 2.47% (inactive) | –
CCN1C(=O)N[C@@H](c2ccccc2)[C@H](C(C)=O)[C@H]1C | 7.43% [at 13.5 µM] (inactive) | –
O=C(Nc1cc(Cl)cc(Cl)c1)C(NCCCO)c1ccccc1 (centres undefined) | – | 1.26 µM (active)
CC(=O)c1cc(-c2ccccc2)n(CC(=O)NC2CCCCC2)c1C | 7% (inactive) | –
CCOC(=O)Cc1ncccc1C(=O)Nc1ccc(OC)cc1 | 1.9% (inactive) | –
